40 compounds from the supplement of paper PMC3414501 can be followed below.

Structures can show the parent of a compound that is named as a salt.
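Note: active if sensitivity score above 5.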

The subject of the first test is S. cerevisiae NKY1551 his4x/his4B, sporulating. Kind of test: HIS4 meiotic recombination assay sensitivity score (z-score vs DMSO controls); higher = stronger inhibition of sporulation/recombination, active = hit call of the paper. To be noted: stock concentration (mM, diluted 1:100): 7.3. As for the experimental part:
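NIH Clinical Collection compounds were added 1:100 from stock (about 100 µM final) to S. cerevisiae. Growth: average doubling time (AvgG) over 24 h of BY4741 (wild-type) or AD1-9 (drug-efflux-pump deficient) in rich media. HIS4: the his4x/his4B heteroallelic recombination reporter strain (SK1) was sporulated 5 h with compound at 30°C, then colony density was read on -his plates after 48 h. Sensitivity score = (compound − mean of 8 DMSO controls)/SD of DMSO controls. Hit cutoffs are >2 for growth and >5 for sporulation.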
As to `CN1[C@@H]2CC(OC(=O)[C@H](CO)c3ccccc3)C[C@H]1[C@@H]1O[C@@H]12` (stereo not given in full), the “HIS4 meiotic recombination assay sensitivity score” value is -0.64 (inactive).

The same test, now with this note: stock concentration (mM, diluted 1:100): 7.6.
For `CN1CC[C@]23CCCC[C@H]2[C@H]1Cc1ccc(O)cc13` [Levorphanol tartrate], the “HIS4 meiotic recombination assay sensitivity score” value was -1.13 (inactive).

The test is the same for the next values; noted with them: stock concentration (mM, diluted 1:100): 8.7.
In the case of `CC(=O)O[C@H]1C[C@@H]2CC[C@@H]3[C@H](CC[C@@]4(C)[C@H]3C[C@H]([N+]3(C)CCCCC3)[C@@H]4OC(C)=O)[C@@]2(C)C[C@@H]1[N+]1(C)CCCCC1` [Pancuronium], the “HIS4 meiotic recombination assay sensitivity score” value was -0.44 (inactive).
Take `CC(NC(C)(C)C)C(=O)c1cccc(Cl)c1` (stereo not given) [Bupropion hydrochloride]: the “HIS4 meiotic recombination assay sensitivity score” value was 1.07 (inactive).

Staying with this test, now noted: stock concentration (mM, diluted 1:100): 8.9.
Take `COc1ccc(C(CN(C)C)C2(O)CCCCC2)cc1` (stereo not given) [Venlafaxine hydrochloride]: the “HIS4 meiotic recombination assay sensitivity score” value was 1 (inactive).

The same test, now with this note: stock concentration (mM, diluted 1:100): 9.
In the case of `Cc1ncc2n1-c1ccc(Cl)cc1C(c1ccccc1F)=NC2` [Midazolam hydrochloride], the “HIS4 meiotic recombination assay sensitivity score” value is 4.65 (inactive).

Still in this test, the particulars now being: stock concentration (mM, diluted 1:100): 9.9.
Take `CCCCCCCCCOc1ccc2[nH]cc(CCN)c2c1` [5-Nonyloxytryptamine]: the “HIS4 meiotic recombination assay sensitivity score” value was -2.09 (inactive).

Still in this test, the particulars now being: stock concentration (mM, diluted 1:100): 10.
On to `C[C@]12CC[C@H]3[C@@H](CCC4=CC(=O)CC[C@@]43C)[C@@H]1CC[C@@H]2O` [Testosterone], for which the “HIS4 meiotic recombination assay sensitivity score” value is -0.83 (inactive).
Turning to `FC(F)(F)c1cccc(N2CCNCC2)c1`, the “HIS4 meiotic recombination assay sensitivity score” value is 8.84 (active).
For the compound `CS(=O)(=O)Nc1ccc(Cc2noc(-c3ccc4[nH]cc(CCN)c4c3)n2)cc1`, the “HIS4 meiotic recombination assay sensitivity score” value was -0.76 (inactive).
Take `C[C@]12CC[C@H]3[C@@H](CCC4=CC(=O)CC[C@@H]43)[C@@H]1CC[C@@H]2O` [19-Nortestosterone]: the “HIS4 meiotic recombination assay sensitivity score” value was 1.09 (inactive).
On the same count and under the same terms, to `C[C@]12Cc3c[nH]nc3C[C@@H]1CC[C@@H]1[C@@H]2CC[C@@]2(C)[C@H]1CC[C@]2(C)O` [Stanozolol] belongs -0.39 (inactive); to `O=c1c2ccccc2[se]n1-c1ccccc1` [Ebselen], -0.37 (inactive); to `CN1C(=O)CN=C(c2ccccc2)c2cc(Cl)ccc21` [Diazepam], 2.18 (inactive).
With `CN=C1CN(O)C(c2ccccc2)=c2cc(Cl)ccc2=N1` [Chlordiazepoxide], the “HIS4 meiotic recombination assay sensitivity score” value was -1.07 (inactive).
Consider `O=C1CN=C(c2ccccc2)c2cc([N+](=O)[O-])ccc2N1` [Nitrazepam], for which the “HIS4 meiotic recombination assay sensitivity score” value was -0.13 (inactive).
As for `CC[C@@H]1C=CC=CC[C@H](C)[C@@H](O)[C@@H](C)C(=O)[C@H](C)[C@@H](O)[C@H](C)C(=O)[C@H](C)[C@@H](O)[C@H](C)C=CC(=O)O[C@H]2[C@@H](C)[C@@H](CC1)O[C@@]1(CC[C@@H](C)[C@@H](C[C@H](C)O)O1)[C@@H]2C` [Oligomycin c], the “HIS4 meiotic recombination assay sensitivity score” value was 0.21 (inactive).
In the case of `CC(C)CC(N(C)C)C1(c2ccc(Cl)cc2)CCC1` (stereo not given) [Sibutramine hydrochloride], the “HIS4 meiotic recombination assay sensitivity score” value was 0.96 (inactive).
`NC1=NC(=O)C(c2ccccc2)O1` (stereo not given) [Pemoline]: the “HIS4 meiotic recombination assay sensitivity score” value is -0.78 (inactive).
`C=C1C[C@@H]2[C@H](CC[C@]3(C)C(=O)CC[C@@H]23)[C@@]2(C)C=CC(=O)C=C12` [Exemestane]: the “HIS4 meiotic recombination assay sensitivity score” value was 3.99 (inactive).
Same read-out and setting: with `CC(C)[C@]12O[C@H]1[C@@H]1O[C@]13[C@]1(O[C@H]1C[C@H]1C4=C(CC[C@@]13C)C(=O)OC4)[C@@H]2O` [Triptolide] the figure was 0.28 (inactive); with `O=C1Nc2ccc(Cl)cc2C(c2ccccc2Cl)=NC1O` (stereo not given) [Lorazepam], 0.95 (inactive); with `NCCc1ccccn1` [2-(2-aminoethyl)pyridine], -0.1 (inactive).
As to `C[N+]1(C)CCN(c2ccccc2)CC1` [Dimethylphenylpiperazinium Iodide], the “HIS4 meiotic recombination assay sensitivity score” value was -0.3 (inactive).
Regarding `CCN(CC)CCOC(=O)C(O)(c1ccccc1)c1ccccc1` [Benactyzine hydrochloride], the “HIS4 meiotic recombination assay sensitivity score” value is -0.53 (inactive).
As for `COc1cc(N)c(Cl)cc1C(=O)NC1CN2CCC1CC2` (stereo not given) [Zacopride], the “HIS4 meiotic recombination assay sensitivity score” value was -2.43 (inactive).
Same read-out and setting: to `COc1ccc2[nH]cc(CCN)c2c1` [5-Methoxytryptamine] belongs -1.35 (inactive); to `CCN(C(C)=O)c1cccc(-c2ccnc3c(C#N)cnn23)c1` [Zaleplon], -0.58 (inactive).
Take `c1ccc2c3c([nH]c2c1)CNCC3` [Tryptoline]: the “HIS4 meiotic recombination assay sensitivity score” value was -3.38 (inactive).
With `CN1C(=O)CN=C(c2ccccc2)c2cc([N+](=O)[O-])ccc21` [Nimetazepam], the “HIS4 meiotic recombination assay sensitivity score” value was -0.26 (inactive).
With `CNC(=O)Oc1ccc2c(c1)[C@]1(C)CCN(C)[C@@H]1N2C` [Physostigmine], the “HIS4 meiotic recombination assay sensitivity score” value was -0.16 (inactive).
Regarding `c1ccc(Cn2ccnc2)cc1` [1-Benzylimidazole], the “HIS4 meiotic recombination assay sensitivity score” value was -0.23 (inactive).
Same read-out and setting: to `c1ccc2c(c1)Nc1ccccc1S2` [Phenothiazine] belongs 2.62 (inactive); to `COc1cccc(C2(O)CCCCC2CN(C)C)c1` (stereo not given) [Tramadol], -2.65 (inactive).
Regarding `C[C@H]1CCC[C@H](O)CCCCCc2cc(O)cc(O)c2C(=O)O1` [Zeranol], the “HIS4 meiotic recombination assay sensitivity score” value was -1.27 (inactive).

The same test, now with this note: stock concentration (mM, diluted 1:100): 10.1.
On to `C[N+]1(CCC(C(N)=O)(c2ccccc2)c2ccccc2)CCCCC1` [Fenpiverinium bromide], for which the “HIS4 meiotic recombination assay sensitivity score” value was -1.06 (inactive).
For `CC(NC(C)(C)C)C(=O)c1cccc(Cl)c1` (stereo not given) [Amfebutamone hydrochloride], the “HIS4 meiotic recombination assay sensitivity score” value was -0.33 (inactive).
In the case of `C[C@]12CCC(=O)C[C@@H]1CC[C@@H]1[C@@H]2CC[C@@]2(C)[C@H]1CC[C@]2(C)O` [Mestanolone], the “HIS4 meiotic recombination assay sensitivity score” value is -0.62 (inactive).

The same test, now with this note: stock concentration (mM, diluted 1:100): 11.3.
`CC(C)CC(N(C)C)C1(c2ccc(Cl)cc2)CCC1` (stereo not given) [Sibutramine]: the “HIS4 meiotic recombination assay sensitivity score” value was 1.61 (inactive).

Staying with this test, now noted: stock concentration (mM, diluted 1:100): 19.9.
In the case of `Cc1ccc(-c2nc3ccc(C)cn3c2CC(=O)N(C)C)cc1` [Zolpidem tartrate], the “HIS4 meiotic recombination assay sensitivity score” value is 0.04 (inactive).
